The whole screen tested about 370,000 compounds, of which about 3,800 (1%) were called active. The full list was thinned out, with actives kept by preference. Values without a mark were called inactive. No stated cut-off is given here; in the data, active means activation above about 7.8%; inactive means the rest.
Test: SMARCA2 (BRM) function activators, primary screen, cell-based, luminescence, high throughput (AID 652017);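 further: 0% = vehicle wells and 100% = reference activator wells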
Conditions: MG213 cells, MMTV-luciferase reporter, dexamethasone, overnight; at 9.1 µM; stronger effect = higher value

SMILES	activation
CCOC(=O)c1c(C)[nH]c(C2=NNC(=NC(C)COC)SC2)c1C (centres undefined)	10.5% (active)
CCC(c1nc2ccccc2[nH]1)n1c(=O)c(-c2cccs2)nc2ccccc21 (centres undefined)	-3.44%
COc1ccc2oc(N)c(C=O)c(=O)c2c1	0.14%
COc1ccccc1-c1sc2ccccc2c1-c1ccc(Br)nc1	-0.09%
CCCCCCCCNS(=O)(=O)/C=C/c1cc(C)ccc1CNC(=O)OC(C)(C)C	-5.6%
O=S1(=O)c2c(cccc2N2CCSCC2)Oc2ccccc2CN1Cc1cn(Cc2ccc(F)cc2)nn1	-2.23%
COc1ccc(-c2cc3ncccc3cn2)cc1	8.94% (active)
Cc1ccccc1NC(=O)COC(=O)c1ccc(Sc2ncn[nH]2)c([N+](=O)[O-])c1	-3.59%
COc1ccc(OCc2cc(C(=O)N3CCCC3)no2)c2ccccc12	5.22%
C=CCOC/C=C/C#CCN(CC=C)Cc1ccc(OC)cc1OC	7.87% (active)
O=C(CCl)NC1CCCCN(Cc2cccc(C(F)(F)F)c2)C1=O (centres undefined)	-2.12%
CCOc1ccc(N(CC(=O)Nc2c(C)n(C)n(-c3ccccc3)c2=O)S(=O)(=O)c2ccc(Cl)s2)cc1	3.83%
Cc1n[nH]c(=O)nc1N/N=C/c1cccs1	9.22% (active)
CCOC(=O)[C@@]12CCC3=C1N(CCC3)C(=O)[C@H](CC(=O)N1CCN(C(=O)c3ccco3)CC1)C2	-0.99%
CCCCn1nc(C(=O)Nc2cccc(C(=O)NC3CC3)c2)c2ccccc2c1=O	1.35%
CC1CCN(C(=O)c2ccc3c(=O)n4c(nc3c2)CCCCC4)CC1	-1.07%
CCC(=O)Nc1ccc2c(c1)C(=O)N(C)[C@H]1CC[C@H](CC(=O)NCCOC)O[C@@H]1CO2	-1.86%
N/C(=N\OC(=O)CCc1ccccc1)c1ccc(Cl)cc1	5.53%
N#Cc1cccc(NC(=O)COC(=O)c2ccccc2C(=O)c2ccc(Cl)c([N+](=O)[O-])c2)c1	6.3%
COc1ccc(-c2cc(-c3nnc(SCC(=O)Nc4cccc5ccccc45)n3N)[nH]n2)cc1	-3.63%

SMILES	activation
CN(C)C(CNC(=O)c1ccc(OCc2cn3ccccc3n2)cc1)c1ccco1 (centres undefined)	11.2% (active)
CCOC(=O)Nc1ccc(S(=O)(=O)N(C)C(C)C)cc1	-0.48%
COCn1c(COc2ccccc2)nc2ccccc21	9.21% (active)
O=C(NCc1ccncc1)C(=O)NCc1ccco1	-0.15%
O=C(NCCc1ccco1)c1ccc(OCc2cn3ccccc3n2)cc1	6.76%
CC(c1c[nH]c2ccccc12)c1c(-c2ccccc2)n(C)c2ccccc12 (centres undefined)	-5.18%
COC(=O)[C@]12C[C@H](CC(=O)NCC34CC5CC(CC(C5)C3)C4)C(=O)N(Cc3ccc(Cl)cc3Cl)C1=C[C@H](COCc1ccccc1)O[C@@H]2C	-1.25%
Cc1c(C#N)c(NC(=O)c2ccccc2)n(Cc2ccccc2)c1C	-1.06%
Cc1ccc(CN2CCCCC(NC(=O)C3CCCCC3)C2=O)cc1 (centres undefined)	-2.16%
O=C(CSc1nc2ccccc2n1Cc1ccccc1Cl)N/N=C\c1c[nH]c2ccccc12	-4.04%
COc1ccc(C2CC=C(C(=O)O)C(c3ccccc3F)N2S(=O)(=O)c2ccc(C)cc2)cc1OC (centres undefined)	0.02%
CCN(CC)CCNC(=O)c1ccc(NC(=O)c2c(F)cccc2Cl)cc1	-0.88%
Cc1nc2ccc(C(=O)N3CCN(C(=O)C(C)(C)C)CC3)cc2n1C1CCCC1	-3.37%
CC(=O)C1(C(=O)Nc2nccs2)CC(c2ccccc2C(F)(F)F)=NO1 (centres undefined)	-1.46%
Cc1cc(NS(=O)(=O)c2ccc(NC(=O)CSc3nnc(-c4ccc(C(C)(C)C)cc4)n3Cc3ccco3)cc2)nc(C)n1	-2%
CC(C)(C)C(=O)CSc1nc2ccccc2o1	8.4% (active)
Cc1ccccc1CS(=O)(=O)Cc1ccc(C(=O)Nc2ccc(Cl)cc2)o1	-8.47%
O=C(C(=O)N1CCc2ccccc2C1)c1c[nH]c2ccccc12	0.35%
O=C(NC1CCCCN(Cc2cccc(C(F)(F)F)c2)C1=O)c1ccccc1I (centres undefined)	-2.23%
COc1ccc2ccccc2c1CNCc1ccccn1	8.32% (active)

SMILES	activation
Cc1ccsc1C(=O)N/N=C/c1ccc([N+](=O)[O-])cc1	11.6% (active)
CCNC(=S)N1CCN(S(=O)(=O)c2ccc(Cl)s2)CC1	-1.32%
COC(=O)/C=C/C(=O)NCc1ccco1	1.96%
COc1ccc(N2CC(C(=O)N[C@@H](C)C(=O)N3CCCCC3)CC2=O)cc1 (some centres undefined)	1.33%
CC1CN(Cc2ccco2)C(=S)N(c2ccccc2)C1=O (centres undefined)	-1.86%
O=C(NCCC1=CCCCC1)C1CCN(S(=O)(=O)c2ccc(Cl)s2)CC1	-6.89%
N/C(=N\OC(=O)CCC1CCCCC1)c1ccccn1	3.7%
O=C(Nc1ccc2c(c1)CCC2)c1ccc(Br)s1	9.61% (active)
CSc1ncc(C(=O)NCCCc2ccccc2)c(C)n1	-0.15%
CN1CCC[C@@H]1CCO[C@](C)(c1ccccc1)c1ccc(Cl)cc1	-5.64%
O=C(Nc1ccc2nccnc2c1)c1ccco1	9.43% (active)
CN(C(=O)c1cccc(NC(=O)Cc2cccc([N+](=O)[O-])c2)c1)C1CCCCC1	-2.39%
O=C(CSc1ncnc2c1nnn2Cc1ccc(F)cc1)NC1CCCC1	-2.99%
CCN(CC)CCCNC(=O)Cn1cnc2sc(C)c(S(=O)(=O)N3CCN(c4ncccn4)CC3)c2c1=O	-0.93%
O=C(CCCCCCCC(=O)N1CCCCC1)N1CCCCC1	-4.31%
COc1ccc(C(=O)NC2=NCCS2)c(OC)c1	8.02% (active)
COc1ccc(-c2cc(C3CCN(c4ncccc4[N+](=O)[O-])CC3)[nH]n2)cc1	-2.21%
CC[C@@H](CCC(=O)N(c1ccccc1)c1ccccc1)C1CC1	-5.25%
COc1ccc(N2CCN(CCNS(=O)(=O)c3ccc(C(C)(C)C)cc3)CC2)cc1	3.29%

— PubChem BioAssay AID652017 (The Scripps Research Institute Molecular Screening Center, 2013)
